Source: PubChem (National Center for Advancing Translational Sciences (NCATS))
VACV Venus inh = qHTS for Stage-Specific Inhibitors of Vaccinia Orthopoxvirus: Venus Reporter Primary qHTS; Vaccinia virus Venus reporter expression, fluorescence; Potency, µM (doses to about 36.5 µM), inactives show at the highest dose activity change, negative = inhibition, hits mostly inhibitors; actives 0.46% (n = 330,000); AID 720580, 2013; calls by dose curve; tested in A549 cells; also: nearly all actives have a fitted effect of over 30% in size
Marburg entry inh = qHTS for inhibitors of binding or entry into cells for Marburg Virus | actives 1.8% (n = 300,000) | Potency, µM (series often up to 37.8 µM), for inactives: top-dose activity change, negative = inhibition, usual class: inhibitors | Marburg virus pseudotyped entry inhibition, cell reporter; calls by dose curve; tested in HEK293 cells
Vaccinia mCherry = qHTS for Stage-Specific Inhibitors of Vaccinia Orthopoxvirus: mCherry Reporter Primary qHTS | Vaccinia virus mCherry reporter infection, fluorescence | AID 720579, 2013 | Potency, µM (top dose mostly 36.5 µM), for inactives: at the highest dose activity change, negative = inhibition, usual class: inhibitors | actives 0.63% (n = 310,000); calls by dose curve; tested in A549 cells; also: nearly all actives have a fitted effect of over 35% in size
HCV inh = qHTS Assay for Inhibitors of Hepatitis C Virus (HCV); Potency, µM (titrated, usually from 41.8 µM), for the others: at the highest dose activity change, negative = inhibition, actives largely listed as inhibitors; actives 3.4% (n = 340,000); AID 651820, 2012; Huh7.5.1 HCVcc-Cre infection, luciferase reporter, 44 h; active = well fitted inhibition curve with a large enough effect; inconclusive = small, poorly fitted or top-dose-only effect, or another doubt; inactive = no such curve, though single readings can be large or run the other way
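Cells (1,000/well) were plated 4 h before compound, then infected with HCVcc-Cre virus (~0.5 moi). After 44 h further culture, infection was read as luciferase luminescence following a 15 min substrate incubation at room temperature.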
LASV entry inh = qHTS for Inhibitors of binding or entry into cells for Lassa Virus. AID 540256, 2011. Lassa virus pseudotype entry inhibition, cell reporter. actives 1.2% (n = 300,000). Potency, µM (top dose mostly 37.9 µM), for inactives: at the highest dose activity change, negative = inhibition, actives largely listed as inhibitors; calls by dose curve; tested in HEK293 cells; also: nearly all actives have a fitted effect of over 50% in size
* marks the source's active call; other numbers are inactive results; i = inactive; ? = inconclusive; · = no result given; [ ] = dose if it differs, or a comment. A selection: hits, their analogues and other compounds. The true share with any hit is near 4.6%. % is scaled to controls: 0 for no effect and ±100 for the full control effect; potency is read from the fitted curve at half-maximal effect.

SMILES	VACV Venus inh	Marburg entry inh	Vaccinia mCherry	HCV inh	LASV entry inh
CCNC(=O)CC1C(=O)N(c2ccc(C)cc2)C(=O)N1Cc1ccc(C)cc1 (stereo unspecified)	13%	-20%[46.1 µM]	-2%	·	-2%[46.1 µM]
CCOC(=O)CSc1nc2ccccc2c(=O)n1CC1CCCO1 (stereo unspecified)	·	6%	·	8.9µM*	-24%
CC[C@]12c3[nH]c4cc(-c5ccco5)ccc4c3CCN1C(=O)[C@@H](CC(=O)NC/C=C(\C)CCC=C(C)C)C[C@@H]2C(=O)N1CCN(C(=O)c2ccco2)CC1	?	-3%	?	13µM*	·
Cc1ccccc1/C=C/c1cccc[n+]1C	·	·	·	6.3µM*	·
CN(C)S(=O)(=O)c1ccc2c(c1)N(CC(=O)N1CCN(c3ccc(F)cc3)CC1)CCS2	-2%	·	-10%	·	1%[46.1 µM]
CCN(CC)c1ccc(NC(=O)C2CCN(S(=O)(=O)c3c(C)noc3/C=C/c3ccccc3F)CC2)c(C)c1	-10%[7.34 µM]	·	-14%[7.34 µM]	·	25%[46.1 µM]
C[N+]1(CC(=O)c2ccc(F)cc2)CCc2ccccc2C1 (stereo unspecified)	-8%	·	i	·	·
O=C(COc1ccccc1Cl)Nc1ccc(CN2CCOCC2)cc1	·	·	·	13µM*	·
Cc1cc(NC(=O)CN2C(=O)CC(c3ccco3)Sc3ccccc32)no1 (stereo unspecified)	-5%	·	i	35µM*	·
COc1cc(CNC2CCCCCCC2)cc(Br)c1OCC#N	-29%	12µM*	-1%	?	-17%
C[n+]1ccccc1/C=C/c1ccccc1Cl	-25%	-2%[46.1 µM]	-29%	?	2%[46.1 µM]
Cc1ccc(C(=O)Nc2cccc3ccccc23)cc1	·	·	·	-15%	·
CC(=O)Nc1nonc1-c1nnc(SCC(=O)Nc2cc(Cl)ccc2C)n1C	-5%	2%[46.1 µM]	-5%	·	-2%[46.1 µM]
O=C(NCc1ccc2c(c1)OCO2)c1cc(-c2ccccc2)c(N2CCOCC2)s1	·	·	·	14µM*	·
NC(=O)C1CCN(C(=O)c2ccc(NC(=O)c3nsc4ccccc34)cc2)CC1	-7%	·	-4%	·	?
CCOc1cc(CN2CCN(c3cccc(C(F)(F)F)c3)CC2)ccc1OC	-12%	?	-21%	-25%	-15%
COc1ccc(/C=N/Nc2cc(OC)ncn2)cc1	-11%	?	i	5%	10µM*
CCOC(=O)c1nnn(C(CC)C(=O)Nc2ccc(F)cc2)c1C(=O)OCC (stereo unspecified)	-3%	-1%[46.1 µM]	2%	·	20%[46.1 µM]
Cc1c(N)nc([C@H](CC(N)=O)NC[C@H](N)C(N)=O)nc1C(=O)N[C@H](C(=O)N[C@H](C)[C@@H](O)[C@H](C)C(=O)N[C@H](C(=O)NCCc1nc(-c2nc(C(=O)NCCCCN=C(N)N)cs2)cs1)[C@@H](C)O)[C@@H](O[C@@H]1O[C@@H](CO)[C@@H](O)[C@H](O)[C@@H]1O[C@H]1O[C@H](CO)[C@@H](O)[C@H](OC(N)=O)[C@@H]1O)c1cnc[nH]1	-27%	·	i	·	·
CCOC(=O)c1c(-n2c(C)cc(/C=C3\C(=O)NC(=O)N(C)C3=O)c2C)sc2c1CCCC2	·	?	·	14µM*	?
CN(C)S(=O)(=O)Oc1ccc(C(=O)Nc2cccc(C(F)(F)F)c2)cc1	·	·	·	11µM*	·
O=C(Nc1cc(Oc2ccccc2)cc([N+](=O)[O-])c1)C12CC3CC(C1)CC(n1cnc(Cl)n1)(C3)C2	·	?	·	10µM*	?
CCOC(=O)NNc1ccc2nonc2c1[N+](=O)[O-]	0%	11µM*	i	?	?
COc1ccc(C)cc1COC(=O)c1[nH]c(C)c(C(C)=O)c1C	-7%	?	-2%	?	?
Cc1ccc(C)c2[nH]c(=O)c(CN(CCN3CCCC3)C(=O)Nc3cccc(Cl)c3)cc12	-13%	?	-10%[1.46 µM]	11µM*	?
SMILES	VACV Venus inh	Marburg entry inh	Vaccinia mCherry	HCV inh	LASV entry inh
COc1ccc(C(C(=O)NC2CCCCC2)N(C(=O)CCl)c2ccc(C)cc2)cc1 (stereo unspecified)	-26%	?	-2%	0.56µM*	?
COc1cc2cc(CN(CCc3cccc(C)c3)C(=S)NCCCN(C)C)c(=O)[nH]c2cc1OC	-26%	?	i	?	?
CCOc1ccc(NC(=O)OCCN2CCN(CCc3ccccc3)C(C)C2)cc1 (stereo unspecified)	-21%	?	?	11µM*	?
COc1cc(OC)cc(C(=O)Nc2ccc3c(c2)CCCN3C(=O)c2cccs2)c1	-12%	·	-17%	14µM*	?
O=C1C=CCC(/C=C/c2ccccc2)O1 (stereo unspecified)	0.89µM*	8.2µM*	?	-6%[8.37 µM]	?
COCC(=O)Nc1cc(C(=O)N2CCCCC2c2nccs2)c2c(c1)nc(-c1ccncc1)n2C (stereo unspecified)	-3%	·	-11%	·	·
